Screening data deposited in PubChem by Center for Chemical Genomics, University of Michigan.
The sample as a whole holds a higher share of hits than the screen did.
Dicer inh = human Dicer pre-microRNA cleavage inhibition; cat-ELCCA pre-miR-21 Dicer processing, chemiluminescence; stronger effect = higher value; 47,000 compounds, 6% hits; z-score at 25 µM; Q9UPY3; in the data active = z-score above about 3, passing the limit was not always enough;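 note: higher signal means more uncleaved substrate so more Dicer inhibition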
Numbers stand for hits.

Cc1ccc(-c2coc3cc4oc(=O)c5ccccc5c4cc23)cc1 was read as Dicer inh inactive.
Screening Cc1ccccc1OCc1nc(C#N)c(NCCCn2ccnc2)o1 returned Dicer inh inactive.
`CCOc1ccc2nc(NC(=O)c3cccs3)sc2c1` gave Dicer inh 4.
`O=C1Nc2ccc(Cl)cc2C(c2ccccc2)=Nc2ccccc21` gave Dicer inh inactive.
Cc1cc2oc(=O)sc2cc1NS(=O)(=O)c1cccc2cccnc12 was read as Dicer inh inactive.
CCOC(=O)CCc1c(CC(=O)OCC)c[nH]c1/C=N/O was read as Dicer inh 16.
Screening CCOC(=O)C1CCN(S(=O)(=O)c2ccc(Br)cc2)CC1 returned Dicer inh inactive.
Cc1ccc(OC(=O)OCSc2nn[nH]n2)cc1 was read as Dicer inh inactive.
O=C1NC(c2ccc([N+](=O)[O-])s2)Nc2ccc(Cl)cc21 (centres undefined) was read as Dicer inh inactive.
`COc1ccc(C2C3CCc4ccccc4C3=NN2CCOC(=O)Nc2ccc(Cl)cc2)cc1` (centres undefined) gave Dicer inh inactive.
`Cc1cc2n(n1)C(c1ccc(N3CCOCC3)cc1)Nc1c(C)cccc1-2` (centres undefined) gave Dicer inh 3.8.
`Cc1cc(NCc2cccnc2)c2ncnn2n1` gave Dicer inh inactive.
`CCOC(=O)c1c(C)n(C)c2cc(-c3ccc(Cl)cc3)c(O)cc12` gave Dicer inh inactive.
O=S(=O)(N/N=C/c1ccc(Cl)cc1)c1ccc(-c2ccccn2)s1 was read as Dicer inh inactive.
Cc1cc(Oc2ccnc3cc(Cl)ccc23)ccc1Cl was read as Dicer inh 28.8.
Screening COC(=O)c1cn(CC(=O)N2CCOCC2)c2ccccc12 returned Dicer inh 6.
Cc1cc(C(F)(F)F)c2c(C)nn(-c3ccc(C)c(Cl)c3)c2n1 was read as Dicer inh inactive.
For Cn1c(=O)c2c(ncn2CC(=O)NC2CCSC2=O)n(C)c1=O (centres undefined) the results were Dicer inh inactive.
`O=C(O)CC1SC(c2ccc(Oc3ccc(C(F)(F)F)cn3)cc2)=NC1=O` (centres undefined) gave Dicer inh inactive.
Screening Cc1nn(-c2ccccc2)c(C)c1C(=O)Oc1ccc(Cl)cc1Cl returned Dicer inh inactive.
`CCC(=O)c1cn(CC(=O)N2CCOCC2)c2ccccc12` gave Dicer inh inactive.
Screening Cc1ccccc1-n1cc(-c2ccc(Br)cc2)[nH]c1=S returned Dicer inh inactive.
`Cc1ccc(S(=O)(=O)NNC(=O)c2[nH]c3ccc([N+](=O)[O-])cc3c2-c2ccccc2)cc1` gave Dicer inh 6.7.
Screening CC(=O)[C@@]12OC(C)(c3ccccc3)O[C@@H]1C[C@H]1[C@@H]3CCC4=CC(=O)CC[C@]4(C)[C@H]3CC[C@@]12C (some centres undefined) returned Dicer inh inactive.
CC12CN3CC(C)(CN(C1)C3c1ccc(O)cc1O)C2=O (centres undefined) was read as Dicer inh inactive.
For CC(=O)NNc1ncnc2cc(-c3ccc(C(C)(C)C)cc3)sc12 the results were Dicer inh inactive.
For Cc1ccc(S(=O)(=O)NCc2ccc3c(c2)OCO3)cc1C the results were Dicer inh inactive.
Screening Cn1ccnc1SCC(=O)Nc1ccccc1Br returned Dicer inh inactive.
For Cc1ccc(N2C(=O)C(c3ccccc3)C(N3CCOCC3)C2=O)cc1 (centres undefined) the results were Dicer inh 3.1.
Screening Cc1csc2ncnc(N/N=C/c3ccc(C(F)(F)F)cc3)c12 returned Dicer inh inactive.
Cc1cc2n(n1)C(c1ccsc1)Nc1ccccc1-2 (centres undefined) was read as Dicer inh inactive.
`Cc1nn(C)c(C)c1Cc1c(F)cccc1Cl` gave Dicer inh inactive.
CCCCC#Cc1ccc(-c2nnc(SCc3ccc(Cl)cc3)n2C)o1 was read as Dicer inh inactive.
For Nc1ccccc1NC(=O)c1ccccc1O the results were Dicer inh inactive.
`COc1ccccc1N1C(=O)C2C(c3ccc(Cl)cc3)OC3(C(=O)c4ccccc4C3=O)C2C1=O` (centres undefined) gave Dicer inh inactive.
`CCCCOC(=O)n1c(=O)oc2ccccc21` gave Dicer inh 6.6.
Screening CNC(=O)NC(=S)NC(=O)c1ccc(C)cc1 returned Dicer inh inactive.
COc1cc(NC(=O)N2c3ccccc3Sc3ccccc32)c(C(=O)O)cc1OC was read as Dicer inh inactive.
`COC(=O)CNC(=O)Cn1cnc2c1c(=O)n(C)c(=O)n2C` gave Dicer inh inactive.
Cc1ccc2nc(Nc3nc(O)cc(=O)[nH]3)nc(C)c2c1 was read as Dicer inh inactive.
Screening C=CCN1C(=O)C2(/C(=C(/O)c3ccc(OC)cc3)C(=O)C(=O)N2CCCN(C)C)c2ccccc21 (centres undefined) returned Dicer inh 3.6.
Screening Cc1cc(C)c2c(=O)[nH]c(SCC(=O)c3ccc(O)c(O)c3)nc2n1 returned Dicer inh 3.66.
`CCOC(=O)C1=C(Nc2ccc(OC(=O)Nc3ccccc3)cc2)C(=O)N(C(C)(C)C)C1` gave Dicer inh inactive.
`COc1ccc(O)c(C2=NN3C(C2)c2cccc(OC)c2OC3c2ccc(OC)c(O)c2)c1` (centres undefined) gave Dicer inh inactive.
Screening Nc1cc(=O)n(Cc2ccccc2)c(=O)n1-c1ccccc1 returned Dicer inh inactive.
`Cc1ccc(Cn2cc(CO)c3ccccc32)cc1` gave Dicer inh inactive.
`Clc1ccc(/C=N/Nc2ncnc3sccc23)cc1` gave Dicer inh inactive.
`C=CCn1c(NCc2ccccc2O)nc2ccccc21` gave Dicer inh inactive.
CC(C)=NN/C(N)=N/C(=S)Nc1ccccc1 was read as Dicer inh 4.
`CCCNC(=C(C(=O)Nc1cccc(Cl)c1)C(=O)Nc1cccc(Cl)c1)c1ccc(OC)cc1` gave Dicer inh inactive.
Screening CCCCCCOc1ccc(NS(=O)(=O)c2ccc(OC)cc2)cc1 returned Dicer inh inactive.
For CCOC(=O)c1ccc(-n2sc3c(c2=S)-c2ccccc2NC3(C)C)cc1 the results were Dicer inh inactive.
Screening CC(C)CCn1c(SCC(N)=O)nc2c1c(=O)[nH]c(=O)n2C returned Dicer inh inactive.
For COc1ccc(C(C)=O)cc1CO/N=C1\CSCc2ccccc21 the results were Dicer inh inactive.
Screening COc1cc2c(cc1OC)-c1c(C#N)c(-c3ccc(Cl)cc3)c(C(=O)c3cccs3)n1CC2 returned Dicer inh inactive.
For Cc1nn(C(=O)C2CC2)c(C)c1Sc1ccc(C(F)(F)F)cn1 the results were Dicer inh inactive.
For COc1ccc(-c2cnn3c(N)c(-c4ccc(Cl)cc4)cnc23)cc1OC the results were Dicer inh inactive.
For CC(C)c1ccc(C2C3CCc4ccccc4C3=NN2CCO)cc1 (centres undefined) the results were Dicer inh 3.1.
For CCn1c[n+](CC(O)COc2ccccc2C)c2ccccc21 (centres undefined) the results were Dicer inh inactive.
COc1cc2ccccc2cc1C(=O)Nc1nc2ccccc2s1 was read as Dicer inh inactive.
`O=C1NC(c2cccc(Br)c2)Nc2ccccc21` (centres undefined) gave Dicer inh inactive.
`COc1cc(C2Nc3cccc4cccc(c34)N2)ccc1OCc1ccccc1` gave Dicer inh inactive.
